# PubChem BioAssay (Tox21)
# Unmarked numbers belong to inactive results. Records with an inconclusive call do not appear. Where a call stands in place of a potency, no number is given. The source made the active and inactive calls. Calls follow the shape of the dose curve; as a rule, active = well fitted curve in the direction sought with a large enough effect in the repeat runs; inconclusive = weak or mixed curves; inactive = no such curve, though single readings can be large; an effect the other way counts as inactive or inconclusive.
# Columns and labels:
# [1] = qHTS RealTime-Glo MT Cell Viability Assay in HEK293 cells - 0 hour (AID 1224880); also: top concentration of the series differs between compounds; nearly all actives have a fitted effect of over 45% in size
# In short: (§1)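 qHTS format; HEK293 cells with NanoLuc/prosubstrate reagent, 37 C/5% CO2 for 5 h pre-dosing; compounds 23 nL in DMSO; luminescence at each time point reflects viable cells.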
# [2] = A CellTox Green Cytotoxicity Assay to monitor cytotoxicity in HEK293 cells - 32 hour (AID 1224881); also: nearly all actives have a fitted effect of over 40% in size
# In short: (§2)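 Each value comes from one timepoint of a single continuous run in which HEK293 cells with CellTox Green were exposed to compound for up to 40 h at 37 C, dye fluorescence rising with cell death.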
# [3] = A CellTox Green Cytotoxicity Assay to monitor cytotoxicity in HepG2 cells - 0 hour (AID 1224882); also: nearly all actives have a fitted effect of over 35% in size
# In short: (§3)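 Continuous culture of HepG2 cells with a membrane-impermeant DNA dye; rising fluorescence marks dead cells. Compound exposure lasted up to 40 h at 37 C, with reads every 8 h from 0 h.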
# [4] = A CellTox Green Cytotoxicity Assay to monitor cytotoxicity in HepG2 cells - 32 hour (AID 1224883); also: nearly all actives have a fitted effect of over 50% in size
# In short: as §3
# [5] = A CellTox Green Cytotoxicity Assay to monitor cytotoxicity in HEK293 cells - 8 hour (AID 1224884); also: nearly all actives have a fitted effect of over 35% in size
# In short: as §2
# [6] = qHTS RealTime-Glo MT Cell Viability Assay in HepG2 cells - 16 hour (AID 1224885); also: nearly all actives have a fitted effect of over 50% in size
# In short: (§4)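 qHTS, HepG2, 600 cells/well, RealTime-Glo (NanoLuc + prosubstrate) added with cells; 5 h preincubation; DMSO compound addition; 37 C; luminescence at 0/8/16/24/32/40 h.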
# [7] = qHTS RealTime-Glo MT Cell Viability Assay in HEK293 cells - 24 hour (AID 1224886); also: nearly all actives have a fitted effect of over 50% in size; also: potency is read from the fitted curve at half-maximal effect; as to activity change, negative = cytotoxicity: top concentration of the series differs between compounds
# In short: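 Assay medium contained NanoLuc luciferase plus cell-permeant prosubstrate, added with HEK293 cells at 600 cells/well. After 5 h at 37 C/5% CO2 compounds were added; plates stayed at 37 C for 40 h with serial luminescence reads.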
# [8] = qHTS RealTime-Glo MT Cell Viability Assay in HEK293 cells - 8 hour (AID 1224887); also: nearly all actives have a fitted effect of over 50% in size; also: potency is read from the fitted curve at half-maximal effect; as to activity change, negative = cytotoxicity: top concentration of the series differs between compounds
# In short: as §1
# [9] = A CellTox Green Cytotoxicity Assay to monitor cytotoxicity in HEK293 cells - 16 hour (AID 1224888); also: nearly all actives have a fitted effect of over 35% in size
# In short: as §2
# [10] = qHTS RealTime-Glo MT Cell Viability Assay in HepG2 cells - 0 hour (AID 1224889); also: nearly all actives have a fitted effect of over 50% in size
# In short: as §4
smiles,measurement,setting,value
CCn1c(=O)c2c(nc(/C=C/c3ccc(OC)c(OC)c3)n2C)n(CC)c1=O,outcome,[1],inactive
same,Potency,[2],inactive
same,Potency,[3],inactive
same,Potency,[4],inactive
same,Potency,[5],inactive
same,outcome,[6],inactive
same,Potency,[7],1690 nM (active)
same,Potency,[8],1510 nM (active)
same,Potency,[9],inactive
Cc1c(F)cc2c(=O)c(C(=O)O)cn3c2c1CCC3C (stereo not drawn),outcome,[1],inactive
same,Potency,[2],inactive
same,Potency,[3],inactive
same,Potency,[4],inactive
same,Potency,[5],inactive
same,outcome,[6],inactive
same,Potency,[7],inactive
same,Potency,[8],inactive
same,Potency,[9],inactive
CC1=CC(=O)CCC1,outcome,[1],inactive
same,Potency,[2],inactive
same,Potency,[3],inactive
same,Potency,[4],inactive
same,Potency,[5],inactive
same,outcome,[6],inactive
same,Potency,[7],inactive
same,Potency,[8],inactive
same,Potency,[9],inactive
NC(N)=NS(=O)(=O)c1ccc(N)cc1,outcome,[1],inactive
same,Potency,[2],inactive
same,Potency,[3],inactive
same,Potency,[4],inactive
same,Potency,[5],inactive
same,outcome,[6],inactive
same,Potency,[7],inactive
same,Potency,[8],inactive
same,Potency,[9],inactive
same,Potency,[10],inactive
CC1(C)OC(=O)Nc2ccc(Br)cc21,outcome,[1],inactive
same,Potency,[2],inactive
same,Potency,[3],inactive
same,Potency,[4],inactive
same,Potency,[5],inactive
same,outcome,[6],inactive
same,Potency,[7],inactive
same,Potency,[8],inactive
same,Potency,[9],inactive
O=C(O)c1ccccc1-c1ccc(C(F)(F)F)cc1,outcome,[1],inactive
same,Potency,[2],inactive
same,Potency,[3],inactive
same,Potency,[4],inactive
same,Potency,[5],inactive
same,outcome,[6],inactive
same,Potency,[7],inactive
same,Potency,[8],inactive
same,Potency,[9],inactive
same,Potency,[10],inactive
N[C@@H](CS)C(=O)O,outcome,[1],inactive
same,Potency,[2],inactive
same,Potency,[3],inactive
same,Potency,[4],inactive
same,Potency,[5],inactive
same,outcome,[6],inactive
same,Potency,[7],inactive
same,Potency,[8],inactive
same,Potency,[9],inactive
same,Potency,[10],inactive
NS(=O)(=O)c1cc2c(cc1C(F)(F)F)NC(Cc1ccccc1)NS2(=O)=O (stereo not drawn),outcome,[1],inactive
same,Potency,[2],inactive
same,Potency,[3],inactive
same,Potency,[4],inactive
same,Potency,[5],inactive
same,outcome,[6],inactive
same,Potency,[7],inactive
same,Potency,[8],inactive
same,Potency,[9],inactive
COc1ccc(N=[N+]([O-])c2ccc(OC)cc2)cc1,outcome,[1],inactive
same,Potency,[2],inactive
same,Potency,[3],inactive
same,Potency,[4],inactive
same,Potency,[5],inactive
same,outcome,[6],inactive
same,Potency,[7],inactive
same,Potency,[8],inactive
same,Potency,[9],inactive
CCCCCCCCCCCl,outcome,[1],inactive
same,Potency,[2],inactive
same,Potency,[3],inactive
same,Potency,[4],inactive
same,Potency,[5],inactive
same,outcome,[6],inactive
same,Potency,[7],inactive
same,Potency,[8],inactive
same,Potency,[9],inactive
same,Potency,[10],inactive
Cc1ccccc1Br,outcome,[1],inactive
same,Potency,[2],inactive
same,Potency,[3],inactive
same,Potency,[4],inactive
same,Potency,[5],inactive
same,outcome,[6],inactive
same,Potency,[7],inactive
same,Potency,[8],inactive
same,Potency,[9],inactive
same,Potency,[10],inactive
Nc1ccc2cc(S(=O)(=O)O)ccc2c1,outcome,[1],inactive
same,Potency,[2],inactive
same,Potency,[3],inactive
same,Potency,[4],inactive
same,Potency,[5],inactive
same,outcome,[6],inactive
same,Potency,[7],inactive
same,Potency,[8],inactive
same,Potency,[9],inactive
same,Potency,[10],inactive
C=C(C)C(=O)OCCCCCCCCCCCCCCCCCC,"activity change, negative = cytotoxicity",[1],4.5% [at 15.8 µM]
same,cytotoxicity increase,[2],3.44% [at 15.8 µM]
same,cytotoxicity,[3],0.514% [at 15.8 µM]
same,cytotoxicity increase,[4],-0.434% [at 15.8 µM]
same,cytotoxicity increase,[5],-3.54% [at 15.8 µM]
same,"activity change, negative = cytotoxic",[6],0.444% [at 15.8 µM]
same,"activity change, negative = cytotoxicity",[7],11.4% [at 15.8 µM]
same,"activity change, negative = cytotoxicity",[8],4.13% [at 15.8 µM]
same,activity change,[9],"0.239% [at 15.8 µM, hits give high values]"
same,"activity change, negative = cytotoxicity",[10],-1.29% [at 15.8 µM]
Nc1cc(N)cc(C(=O)O)c1,outcome,[1],inactive
same,Potency,[2],inactive
same,Potency,[3],inactive
same,Potency,[4],inactive
same,Potency,[5],inactive
same,outcome,[6],inactive
same,Potency,[7],inactive
same,Potency,[8],inactive
same,Potency,[9],inactive
same,Potency,[10],inactive
Nc1ncnc2c1ncn2Cc1c(F)cccc1Cl,outcome,[1],inactive
same,Potency,[2],inactive
same,Potency,[3],inactive
same,Potency,[4],inactive
same,Potency,[5],inactive
same,outcome,[6],inactive
same,Potency,[7],inactive
same,Potency,[8],inactive
same,Potency,[9],inactive
same,Potency,[10],inactive
COC(=O)CCCC(=O)O,outcome,[1],inactive
same,Potency,[2],inactive
same,Potency,[3],inactive
same,Potency,[4],inactive
same,Potency,[5],inactive
same,outcome,[6],inactive
same,Potency,[7],inactive
same,Potency,[8],inactive
same,Potency,[9],inactive
same,Potency,[10],inactive
CC(=O)N[C@@H](CCC(N)=O)C(=O)O,outcome,[1],inactive
same,Potency,[2],inactive
same,Potency,[3],inactive
same,Potency,[4],inactive
same,Potency,[5],inactive
same,outcome,[6],inactive
same,Potency,[7],inactive
same,Potency,[8],inactive
same,Potency,[9],inactive
same,Potency,[10],inactive
Nc1cc(C(Cl)=C(Cl)Cl)c(S(N)(=O)=O)cc1S(N)(=O)=O,outcome,[1],inactive
same,Potency,[2],inactive
same,Potency,[3],inactive
same,Potency,[4],inactive
same,Potency,[5],inactive
same,outcome,[6],inactive
same,Potency,[7],inactive
same,Potency,[8],inactive
same,Potency,[9],inactive
same,Potency,[10],inactive
Cc1ccc(Nc2ccc(O)c3c2C(=O)c2ccccc2C3=O)cc1,outcome,[1],inactive
same,Potency,[2],inactive
same,Potency,[3],inactive
same,Potency,[4],inactive
same,Potency,[5],inactive
same,outcome,[6],inactive
same,Potency,[7],inactive
same,Potency,[8],inactive
same,Potency,[9],inactive
same,Potency,[10],inactive
NC1CCN(c2cccc(Cl)n2)CC1,outcome,[1],inactive
same,Potency,[2],inactive
same,Potency,[3],inactive
same,Potency,[4],inactive
same,Potency,[5],inactive
same,outcome,[6],inactive
same,Potency,[7],inactive
same,Potency,[8],inactive
same,Potency,[9],inactive
C(=C(c1ccccc1)c1ccccc1)c1ccccc1,outcome,[1],inactive
same,Potency,[2],inactive
same,Potency,[3],inactive
same,Potency,[4],inactive
same,Potency,[5],inactive
same,outcome,[6],inactive
same,Potency,[7],inactive
same,Potency,[8],inactive
same,Potency,[9],inactive
same,Potency,[10],inactive
NCC[C@H](O)C(=O)N[C@@H]1C[C@H](N)[C@@H](O[C@H]2O[C@H](CN)[C@@H](O)[C@H](O)[C@H]2O)[C@H](O)[C@H]1O[C@H]1O[C@H](CO)[C@@H](O)[C@H](N)[C@H]1O,"activity change, negative = cytotoxicity",[1],1.06% [at 0.29 µM]
same,cytotoxicity increase,[2],0.628% [at 0.29 µM]
same,cytotoxicity,[3],-4.16% [at 0.29 µM]
same,cytotoxicity increase,[4],-0.727% [at 0.29 µM]
same,cytotoxicity increase,[5],-8.01% [at 0.29 µM]
same,"activity change, negative = cytotoxic",[6],3.3% [at 0.29 µM]
same,"activity change, negative = cytotoxicity",[7],4.59% [at 0.29 µM]
same,"activity change, negative = cytotoxicity",[8],2.61% [at 0.29 µM]
same,activity change,[9],"0.183% [at 0.29 µM, hits give high values]"
same,"activity change, negative = cytotoxicity",[10],7.1% [at 0.29 µM]
